# Reference: PubChem BioAssay (Tox21)
# Active and inactive are the calls of the source. A call without a number means that no potency is given here. Unless noted, calls follow the shape of the dose curve; as a rule, active = well fitted curve in the direction sought with a large enough effect in the repeat runs; inconclusive = weak or mixed curves; inactive = no such curve, though single readings can be large; an effect the other way counts as inactive or inconclusive.
# Columns and labels:
# [1] = tested on: thyroid hormone receptor (rat, GH3 cells); test: qHTS assay to identify small molecule agonists of the thyroid receptor (TR) signaling pathway (AID 743066; calls by dose curve; also: potency is read from the fitted curve at half-maximal effect)
# [2] = biological target: Estrogen receptor (Homo sapiens) (UniProt P03372); test: qHTS assay to identify small molecule antagonists of the estrogen receptor alpha (ER-alpha) signaling pathway (AID 743069; active = well fitted curve in the direction sought with a large enough effect in the signal ratio in the repeat runs, not every such curve was filed as active; inconclusive = weak or mixed curves, or effect the other way; inactive = no such curve, though single readings can be large or run the other way; the % refers to the signal ratio; also: potency is read from the fitted curve at half-maximal effect)
# Summary of the method: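 In this cell-based reporter format, GripTite HEK293 cells harbouring ER-alpha-UAS-bla were grown overnight with 2% charcoal-stripped FBS, dosed with DMSO-dissolved compounds, then challenged with 17beta-estradiol. After 18 hr at 37C, beta-lactamase activity was detected by FRET fluorescence.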
# [3] = qHTS assay to identify small molecule antagonists of the estrogen receptor alpha (ER-alpha) signaling pathway - cell viability counter screen (AID 743074; calls by dose curve; also: nearly all actives have a fitted effect of over 45% in size; also: potency is read from the fitted curve at half-maximal effect)
# [4] = biological target: Estrogen receptor (Homo sapiens) (UniProt P03372); test: qHTS assay to identify small molecule agonists of the estrogen receptor alpha (ER-alpha) signaling pathway (AID 743075; calls by dose curve)
# [5] = biological target: Estrogen receptor (Homo sapiens) (UniProt P03372); test: qHTS assay to identify small molecule agonists of the estrogen receptor alpha (ER-alpha) signaling pathway using the BG1 cell line (AID 743079); details: BG1Luc4E2 cells, ERE-luciferase agonist, 22 h; activation: at 70.3 µM (top of the series); also: nearly all actives have a fitted effect of over 20% in size; also: potency is read from the fitted curve at half-maximal effect
# [6] = qHTS assay to identify small molecule antagonists of the estrogen receptor alpha (ER-alpha) signaling pathway using the BG1 cell line (AID 743080; calls by dose curve;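 also: BG1 cells stimulated with 17beta-estradiol alongside compound; nearly all actives have a fitted effect of over 25% in size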)
# Summary of the method: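 Quantitative HTS on the Tox21 10K library: BG1 cells with endogenous ER-alpha and ERE-luciferase reporter, 17beta-estradiol stimulation, 21.5 h compound exposure, luminescence endpoint with parallel fluorescence cytotoxicity counter-read.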
# [7] = qHTS assay to identify small molecule antagonists of the estrogen receptor alpha (ER-alpha) signaling pathway using the BG1 cell line - cell viability counter screen (AID 743081);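 also: compound given together with 17beta-estradiol as the ER stimulus; nearly all actives have a fitted effect of over 45% in size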; also: potency is read from the fitted curve at half-maximal effect
# Aromatase (Homo sapiens) = Aromatase (Homo sapiens) (UniProt P11511); test: qHTS assay to identify aromatase inhibitors (AID 743083); also: nearly all actives have a fitted effect of over 55% in size; also: potency is read from the fitted curve at half-maximal effect
# Chain of Aromatase (Homo sapiens) (P11511 whole entry, looked up): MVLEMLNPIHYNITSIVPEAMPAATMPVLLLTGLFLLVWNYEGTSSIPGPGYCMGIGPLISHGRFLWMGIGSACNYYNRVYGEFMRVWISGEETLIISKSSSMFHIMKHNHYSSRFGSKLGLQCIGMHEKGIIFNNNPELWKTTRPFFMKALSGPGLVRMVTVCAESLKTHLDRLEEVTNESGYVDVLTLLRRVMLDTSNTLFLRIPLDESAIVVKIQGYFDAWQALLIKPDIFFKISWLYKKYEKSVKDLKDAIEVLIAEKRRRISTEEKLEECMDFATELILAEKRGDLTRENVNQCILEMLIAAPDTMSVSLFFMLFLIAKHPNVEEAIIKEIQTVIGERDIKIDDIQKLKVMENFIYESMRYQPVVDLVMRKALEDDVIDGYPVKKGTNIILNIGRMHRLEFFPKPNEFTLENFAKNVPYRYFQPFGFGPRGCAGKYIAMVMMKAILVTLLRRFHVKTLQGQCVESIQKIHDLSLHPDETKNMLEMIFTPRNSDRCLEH
# Chain of Estrogen receptor (Homo sapiens) (P03372 whole entry, looked up): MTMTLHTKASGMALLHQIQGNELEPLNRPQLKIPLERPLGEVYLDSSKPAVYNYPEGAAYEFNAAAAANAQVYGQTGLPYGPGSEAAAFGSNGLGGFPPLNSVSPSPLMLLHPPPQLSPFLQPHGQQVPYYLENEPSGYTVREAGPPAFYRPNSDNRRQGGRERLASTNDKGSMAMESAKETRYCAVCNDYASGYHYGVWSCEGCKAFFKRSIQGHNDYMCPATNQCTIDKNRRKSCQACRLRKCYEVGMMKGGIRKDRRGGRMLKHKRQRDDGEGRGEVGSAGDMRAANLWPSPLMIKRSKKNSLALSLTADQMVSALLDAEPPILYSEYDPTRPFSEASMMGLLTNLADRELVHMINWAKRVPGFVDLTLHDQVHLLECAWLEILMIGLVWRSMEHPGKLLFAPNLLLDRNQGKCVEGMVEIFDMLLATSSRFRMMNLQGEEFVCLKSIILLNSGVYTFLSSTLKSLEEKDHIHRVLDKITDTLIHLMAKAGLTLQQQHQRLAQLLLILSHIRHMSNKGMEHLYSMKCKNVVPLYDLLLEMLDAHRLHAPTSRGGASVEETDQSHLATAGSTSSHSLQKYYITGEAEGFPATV
SMILES,Potency [1],Potency [2],Potency [3],Potency [4],Potency [5],Potency [6],Potency [7],Potency (Aromatase (Homo sapiens))
CC1CC(OC(=O)C(O)c2ccccc2)CC(C)(C)C1 (stereo not drawn),inactive,inactive,inactive,inactive,inactive,inactive,inactive,inactive
Cc1cc(-n2c(=O)[nH]c(=O)n(C)c2=O)ccc1Oc1ccc(S(=O)(=O)C(F)(F)F)cc1,9.44 µM (active),–,–,inactive,–,–,inactive,inactive
CCCCCCCCCCCC(=O)N(CCO)CCO,inactive,–,inactive,inactive,inactive,inactive,inactive,inactive
CCCCC/C=C\C/C=C\C/C=C\CCCCC(=O)O,inactive,–,inactive,–,–,–,inactive,inactive
CO[C@H]1C[C@@H]2CC[C@@H](C)[C@@](O)(O2)C(=O)C(=O)N2CCCC[C@H]2C(=O)O[C@H]([C@H](C)C[C@@H]2CC[C@@H](OC(=O)C(C)(CO)CO)[C@H](OC)C2)CC(=O)[C@H](C)/C=C(\C)[C@@H](O)[C@@H](OC)C(=O)[C@H](C)C[C@H](C)/C=C/C=C/C=C/1C,–,inactive,inactive,inactive,23.7 µM (active),inactive,inactive,inactive
C=CC1=C(C)C2=CC3=NC(=C(CC(=O)[O-])C4=NC(=C(C)C4=C([O-])[O-])C=c4[n-]c(c(C)c4CC)=CC1=N2)C(CCC(=O)[O-])C3C.[Cu+2].[Na+].[Na+].[Na+] (stereo not drawn),inactive,inactive,inactive,inactive,inactive,–,29.8 µM (active),inactive
CC(C)CN(C[C@@H](O)[C@H](Cc1ccccc1)NC(=O)O[C@@H]1CCOC1)S(=O)(=O)c1ccc(N)cc1,–,inactive,inactive,inactive,–,–,inactive,inactive
Cc1ccccc1OCC(O)CNCCOc1ccc(C(N)=O)cc1 (stereo not drawn),–,–,inactive,–,–,–,inactive,inactive
CC(O)[C@@H]1NC(=O)[C@H](CCCCN)NC(=O)[C@@H](Cc2c[nH]c3ccccc23)NC(=O)[C@H](Cc2ccccc2)NC(=O)[C@@H](NC(=O)[C@H](N)Cc2ccccc2)CSSC[C@@H](C(=O)N[C@H](CO)[C@@H](C)O)NC1=O (stereo partly drawn),–,–,inactive,inactive,–,inactive,inactive,inactive
CC[N+](C)(C)Cc1ccccc1Br,–,inactive,inactive,inactive,inactive,inactive,inactive,inactive
Nc1ncnc2c1ncn2[C@@H]1O[C@H](COP(=O)(O)OP(=O)(O)OP(=O)(O)O)[C@@H](O)[C@H]1O,–,–,6.01 µM (active),inactive,inactive,–,inactive,inactive
CO[C@H]1C[C@H](O[C@@H]2/C(C)=C/C[C@@H]3C[C@@H](C[C@]4(CC[C@H](C)[C@@H](C5CCCCC5)O4)O3)OC(=O)[C@@H]3C=C(C)/C(=N/O)[C@H]4OC/C(=C\C=C\[C@@H]2C)[C@]43O)O[C@@H](C)[C@@H]1O,–,–,inactive,–,–,–,inactive,inactive
CCNC(=O)[C@@H]1CCCN1C(=O)[C@H](CCCN=C(N)N)NC(=O)[C@H](CC(C)C)NC(=O)[C@@H](CC(C)C)NC(=O)[C@H](Cc1ccc(O)cc1)NC(=O)[C@H](CO)NC(=O)[C@H](Cc1c[nH]c2ccccc12)NC(=O)[C@H](Cc1cnc[nH]1)NC(=O)[C@@H]1CCC(=O)N1,–,–,inactive,–,–,inactive,–,inactive
CC[C@H](C)[C@H]1O[C@]2(CC[C@@H]1C)C[C@@H]1C[C@@H](C/C=C(\C)[C@@H](O[C@H]3C[C@H](OC)[C@@H](O[C@H]4C[C@H](OC)[C@@H](O)[C@H](C)O4)[C@H](C)O3)[C@@H](C)/C=C/C=C3\CO[C@@H]4[C@H](O)C(C)=C[C@@H](C(=O)O1)[C@]34O)O2,–,7.56 µM [inconclusive] (active),19 µM (active),–,–,–,–,inactive
CC(NNC(=O)c1ccccc1)c1ccccc1 (stereo not drawn),–,–,inactive,–,–,–,inactive,inactive
CN(CC(=O)N1CCOCC1)Cc1c(Cl)cccc1NC(=O)c1ccccc1,–,–,inactive,inactive,inactive,inactive,inactive,–
COc1ccc2c(=O)c(C)c(-c3ccccc3)oc2c1CN(C)C,–,–,inactive,–,–,–,inactive,–
OCC(S)CS (stereo not drawn),–,inactive,inactive,inactive,inactive,–,inactive,inactive
CCCCC(F)(F)[C@@]1(O)CC[C@H]2[C@@H](CC(=O)[C@@H]2CCCCCCC(=O)O)O1,–,–,inactive,–,inactive,inactive,inactive,–
CCC(=O)OCC(=O)[C@@]1(OC(=O)CC)[C@H](C)C[C@H]2[C@@H]3CCC4=CC(=O)C=C[C@]4(C)[C@@]3(F)[C@@H](O)C[C@@]21C,–,–,inactive,–,inactive,–,inactive,inactive
COc1ccc(C(=O)Nc2ccccc2CCC2CCCCN2C)cc1 (stereo not drawn),–,inactive,–,inactive,–,inactive,2.98 µM (active),inactive
OCCO[C@@H]1[C@@H](O)[C@H](O)[C@@H](CO)O[C@@H]1O,–,–,inactive,inactive,inactive,–,inactive,inactive
COC(=O)C1=C(C#N)NC(C)=C(C(=O)OC(C)C)C1c1cccc([N+](=O)[O-])c1 (stereo not drawn),–,–,inactive,inactive,inactive,inactive,inactive,29.8 µM (active)
CCC(=O)O[C@@H]1CC(=O)O[C@H](C)C/C=C/C=C/[C@H](O)[C@H](C)C[C@H](CC=O)[C@H](O[C@@H]2O[C@H](C)[C@@H](O[C@H]3C[C@@](C)(O)[C@@H](OC(=O)CC)[C@H](C)O3)[C@H](N(C)C)[C@H]2O)[C@H]1OC,–,–,inactive,–,–,–,inactive,inactive
C#C[C@]1(O)CC[C@H]2[C@@H]3CCC4=C(CCC(=O)C4)[C@H]3CC[C@@]21C,–,–,inactive,–,–,inactive,inactive,inactive
